Where “and” joins values, the source holds several entries; their conditions need not be identical. Equal entries are not always repeated. Records with an inconclusive call do not appear. Calls of active or inactive are those of the source. Unless noted, the call rests on the fitted dose curve; in most records, active means well fitted curve in the direction sought with a large enough effect; inconclusive means small, poorly fitted or top-dose-only effect, or another doubt; inactive means no such curve, though single readings can be large; an effect the other way counts as inactive or inconclusive.

Experiment [1] relates to Zika virus NS2B-NS3 protease. The experiment is described as follows: Primary screen GU AMC qHTS for Zika virus inhibitors (AID 1347154).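 Further: 0% = no-inhibitor control and -100% = no-enzyme control; nearly all actives have a fitted effect of over 70% in size.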 The procedure, abridged:
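Unlinked Zika NS2B hydrophilic domain/NS3 protease domain noncovalent complex (25 nM final) in 10 mM Tris-HCl pH 8.0, 0.01% Tween 20, with AMC peptide substrate. Fluorescence (ex 340, em 450 nm) change over 15 min, room temperature; percent inhibition fitted to 4-parameter Hill equation.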
(qHTS replaces the single test concentration by a dilution series.)

Experiment [2] in a line: Primary qHTS for small molecule stabilizers of the endoplasmic reticulum resident proteome: Secreted ER Calcium Modulated Protein (SERCaMP) assay (AID 1508630). Further: on the % scale 0 is the no-effect control and ±100 the full control effect. Put shortly: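 The SH-SY5Y reporter protocol was run at 3 concentrations up to 38.3 uM (primary) or 11 concentrations (follow-up): 16 h compound, 100 nM thapsigargin for 4 h, then extracellular luciferase luminescence.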

The nature of experiment [3]: AP1 Signaling Pathway (AID 357; active means well fitted curve in either direction with a large enough effect, not every such curve was filed as active;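 further: ME-180 reporter cells stimulated with EGF at its EC50 level; on the % scale 0 is the no-effect control and ±100 the full control effect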). To be noted: ME-180 AP-1-bla reporter, EGF-induced, beta-lactamase ratio, 5 h. The procedure, abridged: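 Titration-series screen for positive or negative modulators of EC50 EGF-induced signaling in ME-180 cells carrying an AP-1-driven beta-lactamase reporter. After 5 hours at 37 degrees Celsius, CCF4 460nm/530nm emission ratio gave %Activity; AC50 values derived.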

The target in experiment [4] is Cytochrome P450 1A2 (Homo sapiens) (UniProt P05177). The experiment is described as follows: p450-cyp1a2 (AID 410; calls by dose curve;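 further: -100% = full effect of reference inhibitor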). Put shortly:
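O-Demethylation of luciferin 6' methyl ether by human CYP1A2 is monitored as luciferase luminescence. Substrate sits at Km (100uM); enzyme is 20nM. Values are scaled to 57 uM furafylline as maximal inhibition.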

A short description of experiment [5]: NFAT Signaling Pathway (AID 444; active means well fitted curve in either direction with a large enough effect, not every such curve was filed as active;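 further: carbachol stimulus at about its EC50 of 1 µM final; on the % scale 0 is the no-effect control and ±100 the full control effect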). To be noted: Jurkat NFAT-bla M1, carbachol, beta-lactamase ratio, 5 h. The procedure, abridged:
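Jurkat cells carrying an NFAT-driven β-lactamase reporter and co-transfected muscarinic M1 receptor were treated with compound plus carbachol (1 uM final, an EC50 level) for 5 h at 37 °C. CCF4 loading followed for 1 h at RT; 460/530 nm ratio gave %activity.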

Experiment [6] can be described thus: Stat Signaling Pathway (AID 446; active means well fitted curve in either direction with a large enough effect, not every such curve was filed as active;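 further: ME-180 cervical cancer cells given 40 pM IL-6 alongside compound; SIE-controlled beta-lactamase reporter measured as 460/530 nm FRET emission ratio; on the % scale 0 is the no-effect control and ±100 the full control effect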). The following applies: ME-180 (cervical carcinoma) SIE beta-lactamase reporter, IL-6 stimulated, 5 h. The procedure, abridged: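 Compound effects on IL-6-induced STAT reporter activity were measured in ME-180 cells. After overnight culture, cells were co-treated with 40 pM IL-6 for 5 hrs before beta-lactamase substrate loading at room temperature.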

For experiment [7], the target named is Glucocorticoid receptor (Homo sapiens) (UniProt P04150). The experiment is described as follows: GR-GFP Redistribution (AID 450;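 active means compounds whose dose series gives a full or clear partial fitted curve of increased nuclear translocation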; further: potency means the concentration at half of the fitted maximal effect). To be noted: U2OS GR-GFP nuclear translocation, laser cytometry, 2 h.
For experiment [8] the target is unchanged. The experiment is described as follows: GR-EFC Redistribution (AID 451; calls by dose curve; further: potency means the concentration at half of the fitted maximal effect). To be noted: CHO-K1 GR-EFC translocation, beta-gal luminescence, 2 h. The procedure, abridged: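 CHO-K1 cells stably expressing nuclear-localized β-gal enzyme acceptor and GR fused C-terminally to the enzyme donor fragment; ligand-driven nuclear translocation restores β-gal by complementation. Compounds titrated up to 46 uM final, 2 h at 37 °C; luminescence read.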

In experiment [9] the target is Mitogen-activated protein kinase 10 (Mus musculus) (UniProt Q61831). The experiment is described as follows: JNK3 AlphaScreen Assay (AID 530; active means well fitted curve in either direction with a large enough effect, not every such curve was filed as active). The procedure, abridged:
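Phosphorylation of biotinylated GST-cJun(1-79) at Ser73 is measured by AlphaScreen proximity luminescence. Enzyme is JNK3 in HepG2 lysates activated with interleukin-1beta and tumor necrosis factor alpha; ATP is 10 uM final.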
In general terms: Bead proximity is the source of the signal in Alpha formats.

Experiment [10] deals with 3',5'-cyclic-AMP phosphodiesterase 4B (Homo sapiens) (UniProt Q07343). As to the kind of experiment: qHTS Assay for Inhibitors of PDE-IV (AID 607; active means well fitted activation curve with a large enough effect in the main read-out, with a control signal flat, not every such curve was filed as active; further: % of control where 0% means no effect). Put shortly:
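ACTOne HEK293 cells carry a modified cAMP-gated CNG channel and express endogenous PDE4; plated 1000 cells/well, compounds up to 22.9 uM final. Membrane-potential dye fluorescence (ex 535/em 590) was read; parental cells received 10 uM forskolin + 100 uM RO 20-1724.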

The nature of experiment [11]: qHTS Assay for Lipid Storage Modulators (AID 1519; calls by dose curve). The following applies: Drosophila S3 cells, BODIPY lipid droplet/cell ratio, laser cytometry, cells loaded with oleic acid. Put shortly: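 Cells seeded at 5,000 per well were treated with compounds over a concentration series and loaded with oleic acid (400 uM, as added). Lipid droplet fluorescence (488 nm excitation, 500-530 nm channel) was read by laser-scanning cytometry and normalized to 20 uM Triacsin C.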

The target of experiment [12] is Ubiquitin carboxyl-terminal hydrolase 1 (Homo sapiens) (UniProt O94782). As to the kind of experiment: Inhibitors of USP1/UAF1: Pilot qHTS (AID 504865).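 Further: rhodamine fluorescence freed from ubiquitin-rhodamine substrate followed over time; top concentration of the series differs between compounds; on the % scale 0 is the no-effect control and ±100 the full control effect; nearly all actives have a fitted effect of over 35% in size.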 The procedure, abridged: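 Kinetic fluorescence assay: 1nM USP1/UAF1, 15 min compound preincubation, then 150nM Ub-Rho; 480/540 nm.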
The target of experiment [13] is DNA dC->dU-editing enzyme APOBEC-3G (Homo sapiens) (UniProt Q9HC16). The experiment is described as follows: qHTS for inhibitors of Vif-A3G interactions: Validation (AID 588379). Further: 0% is about no effect. Put shortly: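 Yellow fluorescence (Ex 488, Em 500-530) of Vif-coexpressing HeLa A3G-eYFP cells, scanned by Acumen cytometer, reports blocked A3G degradation. Cells plated at 700/well overnight at 37 deg C before compound addition, then a further overnight compound incubation at 37 deg C.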

Experiment [14] addresses Guanine nucleotide-binding protein G(i) subunit alpha-1 (Homo sapiens) (UniProt P63096). As to the kind of experiment: qHTS Assay for Inhibitors of RGS12 GoLoco Motif Activity (Green Fluorophore) (AID 879).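 Further: 0% = labeled peptide with Gαi1 and full inhibition = labeled peptide alone without protein; negative values mean loss of peptide binding seen as reduced polarization.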 Put shortly: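 A drop in FITC polarization marked displacement of the FITC-tagged RGS12 GoLoco peptide (10 nM) from Gαi1 (50 nM). Compounds were incubated 10 min at room temperature in Tris pH 7.5 buffer containing 150 mM NaCl, 0.1 mM GDP and 0.05% NP40; unlabeled peptide titration served as control.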

The nature of experiment [15]: qHTS Assay for Identification of Small Molecule Agonists for Thrombopoietin (TPO) Signaling Pathway (AID 917). Further: on the % scale 0 is the no-effect control and ±100 the full control effect. Put shortly: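 Quantitative HTS for pathway activators: compounds were pin-transferred onto IL-3-starved Ba/F3 cells expressing human TPO receptor, TPO was added at its EC50 (26 pM final), and after 24 hrs at 37 C reporter luciferase was measured.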
The target of experiment [16] is Muscarinic acetylcholine receptor M1 (Rattus norvegicus) (UniProt P08482). As to the kind of experiment: qHTS Assay for Antagonists of Acetylcholine Muscarinic M1 Receptor: Measurement of IP-One Response (AID 944). Further: nearly all actives have a fitted effect of over 75% in size. Put shortly:
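Antagonist mode with rat M1 receptor transfected into CHO cells. Compound is added first for 10 min, carbachol at its EC80 follows for 30 min, and lysis reagents then allow TR-FRET detection of accumulated IP1.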

Experiment [17] addresses Pyruvate kinase (Leishmania mexicana) (UniProt Q27686). The experiment is described as follows: qHTS Validation Assay for Inhibitors of Leishmania Mexicana Pyruvate Kinase (AID 945).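 Further: 0% = DMSO only neutral control wells.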 Put shortly: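 Pyruvate kinase activity of E451W LmPYK (0.2 nM) was followed as ATP output after 1 h at room temperature with 0.5 mM PEP and 0.1 mM ADP, detected by PKLight luminescence.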

For experiment [18], the target named is Pyruvate kinase PKM (Homo sapiens) (UniProt P14618). As to the kind of experiment: qHTS Assay for Activators of Human Muscle Pyruvate Kinase (AID 954; active means well fitted curve in the direction sought with a large enough effect, not every such curve was filed as active;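 further: 0% = uninhibited enzyme and -100% = no enzyme or full thiadiazolimine inhibition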). Put shortly: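 A coupled luminescent readout tracked ATP made from ADP by purified PKM2. Final conditions included 0.1 nM enzyme, PEP and ADP at 0.5 and 0.1 mM, pH 7.2 imidazole buffer with BSA, and a one-hour room-temperature reaction.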

For experiment [19], the target named is Alpha-galactosidase A (Homo sapiens) (UniProt P06280). The experiment is described as follows: Counterscreen for Glucocerebrosidase Inhibitors: qHTS Assay for Human alpha-Galactosidase at pH 4.5 (AID 992). Further: 0% is about no effect. Put shortly: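 Citrate buffer pH 4.5, Tween-20 0.005%. Enzyme 2 nM, substrate 80 uM, 20 min RT. Stop pH 10. Fluorescence Ex 365/Em 440. AC50 by Hill fit.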
(A counterscreen serves to expose hits that act by an unwanted route or on another target.)

The target of experiment [20] is alpha-glucosidase (Oryza sativa, rice) (UniProt Q653V4). As to the kind of experiment: Counterscreen for Glucocerebrosidase Inhibitors: qHTS Assay for Rice alpha-Glucosidase at pH 5.0 (AID 997).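 Further: 0% = full activity with enzyme and -100% = basal without enzyme.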 Put shortly:
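Endpoint fluorogenic assay at pH 5.0: compounds (0.7 nM to 77 uM) titrated against 4 nM rice enzyme and 400 uM 4-MU-alpha-glucoside for 20 min at room temperature; NaOH/glycine stop, read ex 365/em 440 nm, Hill-fitted AC50.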

The mark [21] stands for this setting: measured here: cell count channel max response.
The mark [22] stands for this setting: measured here: lipid channel max response.

Cytochrome P450 1A2 (Homo sapiens), sequence (P05177 whole entry, looked up): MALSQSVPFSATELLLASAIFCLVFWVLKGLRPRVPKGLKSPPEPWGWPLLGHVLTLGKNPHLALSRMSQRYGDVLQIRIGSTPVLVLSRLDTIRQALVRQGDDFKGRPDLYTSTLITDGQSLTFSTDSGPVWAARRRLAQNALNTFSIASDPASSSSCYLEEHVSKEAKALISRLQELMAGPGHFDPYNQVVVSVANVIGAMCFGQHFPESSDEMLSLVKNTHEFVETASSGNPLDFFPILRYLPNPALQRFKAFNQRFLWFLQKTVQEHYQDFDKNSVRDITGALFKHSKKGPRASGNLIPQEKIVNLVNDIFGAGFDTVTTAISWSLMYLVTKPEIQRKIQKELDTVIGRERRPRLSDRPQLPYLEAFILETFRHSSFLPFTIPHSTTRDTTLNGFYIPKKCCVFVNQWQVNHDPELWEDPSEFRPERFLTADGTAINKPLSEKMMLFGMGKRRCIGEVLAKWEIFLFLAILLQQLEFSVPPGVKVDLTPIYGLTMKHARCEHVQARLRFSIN
3',5'-cyclic-AMP phosphodiesterase 4B (Homo sapiens), sequence (Q07343 whole entry, looked up): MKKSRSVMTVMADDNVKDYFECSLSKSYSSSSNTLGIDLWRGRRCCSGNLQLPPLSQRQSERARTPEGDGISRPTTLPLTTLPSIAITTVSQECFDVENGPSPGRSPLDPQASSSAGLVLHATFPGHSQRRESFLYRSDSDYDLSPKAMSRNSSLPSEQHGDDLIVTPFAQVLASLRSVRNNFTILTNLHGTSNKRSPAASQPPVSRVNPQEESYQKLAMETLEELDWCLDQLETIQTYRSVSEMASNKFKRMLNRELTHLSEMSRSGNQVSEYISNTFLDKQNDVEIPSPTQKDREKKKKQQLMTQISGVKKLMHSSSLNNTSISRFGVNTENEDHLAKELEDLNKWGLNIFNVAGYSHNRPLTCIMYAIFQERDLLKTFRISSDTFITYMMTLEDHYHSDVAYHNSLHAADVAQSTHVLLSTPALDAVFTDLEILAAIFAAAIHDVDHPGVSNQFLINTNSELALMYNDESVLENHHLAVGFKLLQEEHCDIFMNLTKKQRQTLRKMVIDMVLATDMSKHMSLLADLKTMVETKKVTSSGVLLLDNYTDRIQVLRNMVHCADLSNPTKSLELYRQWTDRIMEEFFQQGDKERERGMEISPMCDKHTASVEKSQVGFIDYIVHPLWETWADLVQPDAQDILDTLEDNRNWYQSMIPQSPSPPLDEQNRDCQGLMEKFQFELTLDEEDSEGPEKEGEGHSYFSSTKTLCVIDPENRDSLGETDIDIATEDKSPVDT
Glucocorticoid receptor (Homo sapiens), sequence (P04150 whole entry, looked up, the tested form may be a part): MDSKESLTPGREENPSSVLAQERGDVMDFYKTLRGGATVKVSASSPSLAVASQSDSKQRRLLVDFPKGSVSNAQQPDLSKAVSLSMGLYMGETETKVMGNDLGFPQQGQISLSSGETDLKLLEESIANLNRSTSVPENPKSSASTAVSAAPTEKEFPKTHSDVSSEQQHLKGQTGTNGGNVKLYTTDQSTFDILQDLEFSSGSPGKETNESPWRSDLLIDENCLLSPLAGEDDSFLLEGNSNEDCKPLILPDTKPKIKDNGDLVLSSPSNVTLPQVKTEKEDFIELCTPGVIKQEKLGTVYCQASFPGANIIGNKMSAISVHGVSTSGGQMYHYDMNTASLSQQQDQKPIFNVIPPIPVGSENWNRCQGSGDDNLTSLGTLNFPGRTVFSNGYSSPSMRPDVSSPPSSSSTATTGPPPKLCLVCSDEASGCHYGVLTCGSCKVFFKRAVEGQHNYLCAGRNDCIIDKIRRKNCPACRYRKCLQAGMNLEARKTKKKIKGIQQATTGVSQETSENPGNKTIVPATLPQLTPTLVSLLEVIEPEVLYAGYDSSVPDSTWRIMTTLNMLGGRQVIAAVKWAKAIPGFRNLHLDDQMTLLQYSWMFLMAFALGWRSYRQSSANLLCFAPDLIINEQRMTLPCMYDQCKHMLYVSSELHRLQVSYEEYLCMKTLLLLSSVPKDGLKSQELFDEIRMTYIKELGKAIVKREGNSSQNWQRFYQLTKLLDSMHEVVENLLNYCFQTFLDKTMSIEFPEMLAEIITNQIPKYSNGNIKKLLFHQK
Ubiquitin carboxyl-terminal hydrolase 1 (Homo sapiens), sequence (O94782 whole entry, looked up): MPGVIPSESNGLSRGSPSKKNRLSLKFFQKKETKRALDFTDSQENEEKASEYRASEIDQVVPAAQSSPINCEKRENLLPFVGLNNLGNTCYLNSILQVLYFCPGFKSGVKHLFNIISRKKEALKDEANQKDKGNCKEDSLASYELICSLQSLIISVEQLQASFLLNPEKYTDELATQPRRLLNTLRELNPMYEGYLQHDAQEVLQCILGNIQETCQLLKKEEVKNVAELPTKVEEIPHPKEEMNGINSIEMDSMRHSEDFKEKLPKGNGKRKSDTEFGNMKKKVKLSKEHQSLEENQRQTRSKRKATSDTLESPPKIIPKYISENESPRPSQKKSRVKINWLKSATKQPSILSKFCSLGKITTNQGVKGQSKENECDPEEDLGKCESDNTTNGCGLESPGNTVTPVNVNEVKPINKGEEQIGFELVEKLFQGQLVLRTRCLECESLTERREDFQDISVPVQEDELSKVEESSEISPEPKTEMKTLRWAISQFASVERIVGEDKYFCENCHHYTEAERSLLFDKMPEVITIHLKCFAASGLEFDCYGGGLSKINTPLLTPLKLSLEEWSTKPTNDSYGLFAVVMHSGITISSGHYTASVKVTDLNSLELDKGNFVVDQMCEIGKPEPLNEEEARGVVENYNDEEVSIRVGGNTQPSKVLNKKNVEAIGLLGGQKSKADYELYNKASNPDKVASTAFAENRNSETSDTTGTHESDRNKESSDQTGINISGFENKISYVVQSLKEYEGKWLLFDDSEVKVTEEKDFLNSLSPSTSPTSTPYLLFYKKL
DNA dC->dU-editing enzyme APOBEC-3G (Homo sapiens), sequence (Q9HC16 whole entry, looked up): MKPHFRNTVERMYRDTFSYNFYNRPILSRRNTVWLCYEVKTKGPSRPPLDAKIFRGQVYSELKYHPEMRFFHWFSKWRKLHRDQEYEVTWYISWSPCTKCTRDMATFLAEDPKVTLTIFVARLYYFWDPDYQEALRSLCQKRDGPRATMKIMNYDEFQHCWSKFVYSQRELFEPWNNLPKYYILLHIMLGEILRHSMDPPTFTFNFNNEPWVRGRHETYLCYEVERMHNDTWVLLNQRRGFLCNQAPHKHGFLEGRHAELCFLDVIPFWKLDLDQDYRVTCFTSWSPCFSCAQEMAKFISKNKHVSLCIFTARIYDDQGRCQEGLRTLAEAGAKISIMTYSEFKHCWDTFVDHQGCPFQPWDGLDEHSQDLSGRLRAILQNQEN
Guanine nucleotide-binding protein G(i) subunit alpha-1 (Homo sapiens), sequence (P63096 whole entry, looked up): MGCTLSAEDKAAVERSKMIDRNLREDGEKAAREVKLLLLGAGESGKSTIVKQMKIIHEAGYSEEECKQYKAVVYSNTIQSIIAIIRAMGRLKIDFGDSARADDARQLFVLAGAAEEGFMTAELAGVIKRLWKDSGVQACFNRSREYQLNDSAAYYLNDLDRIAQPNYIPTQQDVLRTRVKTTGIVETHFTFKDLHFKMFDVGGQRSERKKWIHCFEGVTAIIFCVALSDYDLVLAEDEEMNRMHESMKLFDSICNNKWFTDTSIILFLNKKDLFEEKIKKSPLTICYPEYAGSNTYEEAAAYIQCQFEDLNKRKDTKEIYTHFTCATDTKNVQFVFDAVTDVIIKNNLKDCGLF
Pyruvate kinase PKM (Homo sapiens), sequence (P14618 whole entry, looked up): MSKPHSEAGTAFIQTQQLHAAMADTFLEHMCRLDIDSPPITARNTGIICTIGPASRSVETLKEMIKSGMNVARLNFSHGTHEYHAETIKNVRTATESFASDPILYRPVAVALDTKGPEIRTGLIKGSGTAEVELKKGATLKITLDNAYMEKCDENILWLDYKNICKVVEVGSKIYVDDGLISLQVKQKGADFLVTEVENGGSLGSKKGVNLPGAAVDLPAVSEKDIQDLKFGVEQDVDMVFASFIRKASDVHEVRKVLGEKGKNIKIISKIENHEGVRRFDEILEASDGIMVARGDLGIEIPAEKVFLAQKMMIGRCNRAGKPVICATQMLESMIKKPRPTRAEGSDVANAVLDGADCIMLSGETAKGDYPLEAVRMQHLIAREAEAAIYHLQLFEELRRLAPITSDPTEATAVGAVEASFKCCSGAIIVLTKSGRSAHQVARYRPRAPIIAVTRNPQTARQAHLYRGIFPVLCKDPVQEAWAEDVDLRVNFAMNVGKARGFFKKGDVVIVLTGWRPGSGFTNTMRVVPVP
Alpha-galactosidase A (Homo sapiens), sequence (P06280 whole entry, looked up): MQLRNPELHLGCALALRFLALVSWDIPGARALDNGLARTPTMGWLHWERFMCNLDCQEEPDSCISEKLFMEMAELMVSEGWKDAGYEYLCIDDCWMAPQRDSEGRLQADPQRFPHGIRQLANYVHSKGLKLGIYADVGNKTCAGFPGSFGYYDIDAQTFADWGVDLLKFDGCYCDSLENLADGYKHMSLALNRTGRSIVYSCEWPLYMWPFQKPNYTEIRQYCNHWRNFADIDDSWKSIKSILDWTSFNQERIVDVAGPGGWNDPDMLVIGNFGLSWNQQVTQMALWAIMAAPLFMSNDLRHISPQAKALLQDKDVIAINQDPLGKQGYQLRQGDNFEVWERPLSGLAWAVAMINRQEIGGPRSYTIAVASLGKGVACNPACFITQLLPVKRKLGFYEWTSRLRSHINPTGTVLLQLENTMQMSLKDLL
Pyruvate kinase (Leishmania mexicana), sequence (Q27686 2-499 E452W): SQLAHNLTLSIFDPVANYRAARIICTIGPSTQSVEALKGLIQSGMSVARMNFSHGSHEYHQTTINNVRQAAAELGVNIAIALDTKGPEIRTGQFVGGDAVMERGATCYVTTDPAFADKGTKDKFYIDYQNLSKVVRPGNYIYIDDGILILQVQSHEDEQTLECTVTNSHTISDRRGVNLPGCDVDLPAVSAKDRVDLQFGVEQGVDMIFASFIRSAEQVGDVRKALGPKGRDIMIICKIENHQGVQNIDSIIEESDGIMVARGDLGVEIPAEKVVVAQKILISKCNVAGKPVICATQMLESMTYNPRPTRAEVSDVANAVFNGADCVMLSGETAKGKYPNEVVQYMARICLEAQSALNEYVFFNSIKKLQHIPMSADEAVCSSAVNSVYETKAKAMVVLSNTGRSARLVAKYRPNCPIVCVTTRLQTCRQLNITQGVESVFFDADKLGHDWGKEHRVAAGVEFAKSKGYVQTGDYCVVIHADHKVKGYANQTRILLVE

Take `O=C(NCCCCCCNC(=O)ON=C1CCCCC1)ON=C1CCCCC1`: the Potency result in experiment [1] and in [2] was “inactive” in each case.
Turning to `CC(C)C(N)C(=O)O` (stereo unspecified), the Potency result in [1] and in experiment [2] was “inactive” in each case.
With `COc1c(O)c2c(=O)cc(OC)c3c4c(OC)cc(=O)c5c(O)c(OC)c(C[C@@H](C)OC(=O)c6ccccc6)c(c(c1C[C@@H](C)OC(=O)Oc1ccc(O)cc1)c23)c54`, the activity change, negative = inhibition in experiment [1] was 10.7% [at 4.99 µM] (inactive); in experiment [2], 121% [at 3.88 µM] (inactive).
`CC(C)NC[C@@H](O)COc1ccc(COCCOC(C)C)cc1`: the activity change, negative = inhibition in experiment [3] (at 17.2 µM (top of the series)) was -0.912% (inactive); in [5] (at 17.2 µM (top of the series)), 3.53% (inactive); in experiment [11] (at 25.7 µM (top of the series)), -1.04% (inactive); in [11] (at 57.5 µM (top of the series)), 0.281% (inactive). Besides, the Potency result in experiment [4], in [9], in experiment [10], in [12], in experiment [13] and in [1] was “inactive” each time. Moreover, in [2], the Potency entry was “inactive”. Besides, in experiment [6] (at 17.2 µM (top of the series)), the activity, negative = inhibition is 15.4% (inactive). The Potency in experiment [7] is > 20.6 µM (inactive) and > 46 µM (inactive); in experiment [8], > 20.6 µM (inactive) and > 46 µM (inactive). Also, the max response was 2.54% and -5.68% in [11] (setting [21]); 6.08% and -6.81% in [11] (setting [22]).
With `COC(=O)[C@@H]1[C@H]2C[C@H]3c4[nH]c5ccccc5c4CCN3C[C@H]2CC[C@@H]1O`, the Potency entry in experiment [1] and in [2] was “inactive” in each case.
In the case of `CCCCC(C)(O)C/C=C/[C@H]1[C@H](O)CC(=O)[C@@H]1CCCCCCC(=O)O` (stereo partly specified), the activity change, negative = inhibition was 14% [at 6.83 µM] (inactive) in [1] and -15.4% [at 3.88 µM] (inactive) in [2].
Turning to `O=C(O)COc1ccc(OCCNC[C@H](O)COc2ccccc2)cc1`, the Potency result in experiment [1] and in [2] was “inactive” each time.
In the case of `N[C@@H](C(=O)O)[C@@H](CC(=O)O)c1ccc(Cl)cc1`, the Potency entry in experiment [1] and in [2] was “inactive” each time.
With `COc1ccc(CC(N)C(=O)NC2C(O)[C@H](n3cnc4c(N(C)C)ncnc43)O[C@@H]2CO)cc1` (stereo partly specified), the Potency result in experiment [1] and in [2] was “inactive” throughout.
Regarding `O=C(NCCNC[C@@H](O)COc1ccc(O)cc1)N1CCOCC1`, the activity change, negative = inhibition in experiment [3] (at 17.2 µM (top of the series)) was -7.17% (inactive); in experiment [3] (at 38 µM (top of the series)), -6.28% (inactive); in experiment [5] (at 17.2 µM (top of the series)), -2.05% (inactive); in experiment [5] (at 38 µM (top of the series)), -2.2% (inactive); in [11] (at 25.7 µM (top of the series)) it was -1.5% (inactive); in experiment [11] (at 57.5 µM (top of the series)) it was -3.4% (inactive). Moreover, the Potency result in experiment [4], in experiment [10], in experiment [15], in experiment [16], in experiment [17] and in experiment [13] was “inactive” throughout. Also, the Potency entry in experiment [1] and in experiment [2] was “inactive” in each case. The activity, negative = inhibition in experiment [6] (at 17.2 µM (top of the series)) is 6.36% (inactive); in experiment [6] (at 38 µM (top of the series)), -6.64% (inactive). The Potency in [7] is > 46 µM (inactive) and > 20.6 µM (inactive); in [8] it was > 46 µM (inactive) and > 20.6 µM (inactive). Further, the compound was classed as inactive in experiment [14], in [18], in experiment [19] and in [20]. In addition, the max response is -11.7% and -2.05% in experiment [11] (setting [21]); -12.6% and -5.19% in [11] (setting [22]).

The values above are taken from PubChem BioAssay (NCATS).
